# Screens: PubChem, National Center for Advancing Translational Sciences (NCATS)
# Compounds with a hit are over-represented: about 6.1% of the library has one in this group of screens.
# ERG Ets-DNA blk: blocks human ERG Ets domain binding to DNA; fluorescence polarization, His-ERG Ets domain / labelled DNA; Potency, µM (doses to about 76.9 µM), for the others: at the highest dose FP activity, negative = inhibition, actives largely listed as inhibitors; actives 0.028% (n = 370,000); AID 624246; active = well fitted inhibition curve with a large enough effect in the polarisation, with a control signal flat; the % refers to the polarisation;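 note: polarization taken with two DNA probes labelled with fluorescein and Texas red; potency is the fitted concentration of half-maximal effect; % of control where 0% means no effect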
# Target sequence (P11308 whole entry, looked up, the tested form may be a part): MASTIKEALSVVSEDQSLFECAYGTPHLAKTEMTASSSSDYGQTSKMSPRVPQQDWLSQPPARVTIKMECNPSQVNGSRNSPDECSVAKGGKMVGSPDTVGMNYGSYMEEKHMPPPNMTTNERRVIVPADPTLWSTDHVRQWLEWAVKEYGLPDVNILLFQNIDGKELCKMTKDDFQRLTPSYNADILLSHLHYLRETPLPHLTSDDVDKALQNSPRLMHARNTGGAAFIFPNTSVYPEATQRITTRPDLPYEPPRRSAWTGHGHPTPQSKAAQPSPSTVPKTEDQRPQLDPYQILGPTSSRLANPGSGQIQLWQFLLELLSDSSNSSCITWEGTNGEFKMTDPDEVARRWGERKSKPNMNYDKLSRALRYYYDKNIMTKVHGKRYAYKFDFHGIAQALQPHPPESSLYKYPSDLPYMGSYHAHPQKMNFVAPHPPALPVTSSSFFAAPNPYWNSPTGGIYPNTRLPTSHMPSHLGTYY
#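 His-tagged ERG Ets domain (1 uM in the protein solution; 300mM KCl, 50mM Tris-HCl, 1mM EDTA, 1mM DTT, pH 7.5) received compound, then a probe mix of 5 nM fluorescein-DNA and 100nM Texas-615-DNA. Fluorescence polarization was read for both dyes.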
# D1 agonist: human D1 receptor agonism; P21728; HEK293 T-REx D1 cells, calcium flux, agonist mode; activation, % at 2 µM; actives 1% (n = 360,000); AID 504660; in the data active = activation above about 30%; note: 0% is about no effect
#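 Tetracycline-induced HEK293 TREx D1 cells, force-coupled to calcium signalling, were dye-loaded with a no-wash calcium kit. Compound was pin-added after a 10 s baseline. Fluorescence was read kinetically at 1 cycle/s for 180 s, with calcium rises flagged as agonism.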
# DRD3 agonist: agonists of human D3 dopamine receptor. max activation, %. P35462. D3R DiscoveRx beta-arrestin cells, luminescence, 90 min. actives 0.58% (n = 410,000). AID 652048; in the data active = max activation above about 30%; note: 0% is about no effect
#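 Agonist-mode cell screen: cells plated at 1500/well and incubated overnight at 37 °C, then exposed to library compounds for 90 min at 37 °C. Detection reagent was added for 30–60 min at room temperature, and luminescence was read.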
# D1 potentiator: potentiators of human D1 dopamine receptor. HEK293 TREx D1 cells, calcium flux, dopamine EC20 potentiation. P21728. potentiation, % at 10 µM. actives 0.036% (n = 360,000); in the data active = potentiation above about 30%; note: 0% is about no effect
# D3 antag: D3 dopamine receptor (human) antagonism; max response, negative = inhibition, %; D3R cells, DiscoveRx beta-arrestin luminescence, antagonist mode; hits give low values; P35462; actives 2.5% (n = 360,000); in the data active = max response below about -50%; note: % is set by controls: 0 for no effect and ±100 for the full control effect
#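 Cells plated overnight at 1500 cells/well, then exposed to library compounds with dopamine controls for 90 minutes at 37 degrees C. DiscoveRx reagent added for 30–60 minutes at room temperature; luminescence read, quantitative HTS format.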
# D1 antag: human D1 dopamine receptor antagonism; HEK293 TREx D1 cells, calcium flux, dopamine EC80; hits give low values; actives 3.2% (n = 360,000); activity change, negative = inhibition, % at 10 µM; AID 504652; in the data active = activity change below about -30%; note: % is set by controls: 0 for no effect and ±100 for the full control effect
#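 Compound effects on dopamine-evoked calcium signalling were measured in tetracycline-induced HEK293 Trex D1 cells. Dopamine at EC80 followed a 180 s compound pre-read, and fluorescence was tracked kinetically for 180 s more.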
# An asterisk follows results filed as active; ? = inconclusive; . = no result given; ! = a repeat was not active; [ ] = another dose, or the depositor's remark.
SMILES,ERG Ets-DNA blk,D1 agonist,DRD3 agonist,D1 potentiator,D3 antag,D1 antag
Cc1nnc(SCc2nc(-c3ccc(Cl)cc3)no2)n1-c1ccc(F)cc1,0%,23,9,-3,.,-33*
OC(COc1ccc2cc(Br)ccc2c1)CN1CCCC1 (stereo unspecified),1%,68*,-16,-4,-27,-66*
CCC[C@@H](CN1CCC[C@H]1CN1C(N)=NC[C@@H]1Cc1ccccc1)N1C[C@@H](Cc2ccccc2)N(CCc2ccc(Cl)c(Cl)c2)C1=N,10%,.,-46,.,-87*,.
CCN(CC)CCNc1ccc(CO)c2sc3ccccc3c(=O)c12,3%,2,-48,1,-63*,27
Cc1c(-c2nnc(SCC(=O)Nc3ccccc3F)o2)nnn1-c1ccc(F)cc1,?,11,-8,1,.,-7
CC1(C)Oc2ccc3ccc(=O)oc3c2C(/C=N/O)C1=O (stereo unspecified),0%,3,2,-9,15,14
CCCCC(=O)N(C)c1c(CC)nc2c(OCC3CCCCC3)cccn12,.,.,-16,.,-13,.
COc1cc2c(cc1OC)C(c1ccc(OC)c(OC)c1OC)CC(=O)N2 (stereo unspecified),13%,1,-5,-1,11,-6
O=C(NCC(c1ccco1)N1CCCC1)c1ccc(S(=O)(=O)Nc2ccc(F)cc2)cc1 (stereo unspecified),-1%,51*,-12,.,-5,-21
Cc1cc(NC(=O)CSc2nnnn2-c2ccc(C)c(Cl)c2)no1,9%,-2,-5,3,-3,-12
O=C(NC(=O)N1CCN(c2ccccc2)CC1)c1ccc(Cl)cc1,-2%,1,-29,1,-22,-10
COc1ccc(-c2cc(=O)oc3cc(OCc4nn[nH]n4)ccc23)cc1,-7%,2,-5,2,-53*,19
N#CC(C#N)=C1C=C2C=C(N3CCCCC3)CCC2CC1 (stereo unspecified),83%,671*,9,-7,3,-29
Cc1cccnc1C(NC(=O)C1CCN(CCOc2ccc(Cl)cc2Cl)CC1)c1ccc(Cl)cc1 (stereo unspecified),.,.,41*,.,36,.
Cc1ccc(/C=C/C(=O)N2CCC(Cc3ccccc3)CC2)cc1,.,10,3,-9,-21,-33*
Cc1cccc(/C=C2\Sc3ccc(C(=O)N4CCC(C)CC4)cc3N(C)C2=O)c1,-15%,2,-12,-1,-24,10
COc1cccc(NC(=O)COC(=O)Cn2c(C)csc2=O)c1,-3%,3,4,.,9,-94*
Cc1cccc(-n2ncc3c(N4CCN(c5ccccc5)CC4)ncnc32)c1,9%,2,9,2,.,7
COc1ccc(OCC(=O)N(Cc2sccc2C)C2CCS(=O)(=O)C2)cc1 (stereo unspecified),-2%,0,6,-4,-4,-73*!
CC1(C(=O)NS(=O)(=O)c2cccs2)CCN1C(=O)Cc1ccc(Cl)cc1Cl (stereo unspecified),.,.,0,.,-15,.
CCN1CCN(c2c(S(=O)(=O)c3ccccc3)cnc3ccc(Cl)cc23)CC1,3%,1,-20,-7,.,-2
COc1ccc(OCC(=O)NNC(=O)c2ccccn2)cc1,7%,-1,-9,0,-82*,-2
OC(CNCc1ccc(F)cc1)(c1ccc(F)cc1)c1ccc(F)cc1,-4%,9,2,5,-51*,3
CC(NC(=O)c1ccc(Br)o1)C1CCCO1 (stereo unspecified),0%,0,5,-10,2,-31*
Cc1cc(NC(=O)c2ccc(F)cc2)n(-c2ccccn2)n1,1%,1,-9,-6,20,-1
SMILES,ERG Ets-DNA blk,D1 agonist,DRD3 agonist,D1 potentiator,D3 antag,D1 antag
CC[C@]12c3[nH]c4cc(-c5ccco5)ccc4c3CCN1C(=O)[C@@H](CC(=O)NCCCOC)C[C@@H]2C(=O)N1CCN(C(=O)c2ccco2)CC1,4%,.,43*,.,0,.
COC(=O)C1=CN(c2cccc(C)c2)C=C(C(=O)OC)C1c1cc(OC)c(O)c([N+](=O)[O-])c1,-4%,2,-5,-3,-84*,-2
O=C(Cc1c(O)c2ccccc2[nH]c1=O)N(Cc1ccccc1)Cc1ccccc1,-2%,1,2,-9,-13,0
C=CCN1CCN(C(c2ccccc2OC)c2nnnn2C(C)(C)C)CC1 (stereo unspecified),1%,1,-2,0,-8,3
Cc1cnc(C=O)c2cccc([N+](=O)[O-])c12,.,.,-9,.,-77*,.
S=C1NCCN1CC1CCN(CCC23CC4CC(CC(C4)C2)C3)CC1,0%,.,-40,.,-16,.
COc1ccccc1CN1CCCCCC1,-6%,-2,-10,-6,-29,32
CCN(CC)CCNC(=O)c1ccc(Cl)c(S(=O)(=O)Nc2ccc(Cl)cc2)c1,-5%,2,-18,2,-56*,-6
Cn1c2ccccc2c(=O)c2cc(C#Cc3ccccn3)ccc21,-7%,-2,4,-2,21,11
COc1ccccc1N1CCN(Cc2cn[nH]c2-c2ccc(F)cc2)CC1,-1%,60*,-33,-4,-67*,4
CC1(C(=O)Nc2ccc3c(c2)OCCO3)CC1(Cl)Cl (stereo unspecified),-1%,3,4,-5,0,-15
CCCS(=O)(=O)N1CCN(C(=O)c2ccco2)CC1,2%,1,-2,-1,12,-9
CC(=O)NC(=S)Nc1ccc(S(=O)(=O)N(C)Cc2ccccc2)cc1,10%,19,-1,-8,13,-31*
COc1cc(C(=O)NNC(=S)NC(=O)c2ccc(Cl)cc2)cc(OC)c1OC,1%,60*,10,-1,-1,-5
CC(C)(C)c1ccc(C(=O)NCCCN2CCN(CCCNC(=O)c3ccc(C(C)(C)C)cc3)CC2)cc1,-4%,24,-5,-7,0,-30*
CCOC(=O)c1cc(S(=O)(=O)NCc2ccc(F)cc2)[nH]n1,-3%,3,-14,-2,.,-21
CCc1ccc(Sc2cc(C(=O)NCCCN3CCC(C)CC3)c3ccccc3n2)cc1,0%,29,-14,0,.,-21
CN1CCN(c2oc(Cc3cccc4ccccc34)nc2C#N)CC1,-17%,4,-10,-6,-6,-21
O=C(Nc1ccc(F)cc1)c1oc2ccccc2c1NC(=O)C12CC3CC(CC(C3)C1)C2,7%,1,5,-2,.,3
N=c1n(Cc2ccccc2)c2ccccc2n1CC(O)COc1ccccc1 (stereo unspecified),-5%,25,4,-8,32,-31*
